Sa ugtP lethal – compounds lethal to S. aureus RN4220 ugtP deletion mutant; actives 0.54% (n = 330,000); AID 1259309; growth inhibition, % (concentration not given with the values); OD600 growth, 16 h; in the data active means growth inhibition above about 68%;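 further: plate controls were untreated wells for no effect and antibiotic for full effect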
SARS 3CLpro inh – SARS-CoV 3CLpro protease inhibition; recombinant SARS-CoV 3CLpro, quenched FRET peptide cleavage; actives 0.14% (n = 290,000); AID 1706; inhibition, % at 6 µM; P0C6X7; in the data active means inhibition above about 12%
MazEF act – increases E. coli MazEF RNase cleavage of RNA; FAM/BHQ RNA-DNA oligo cleavage fluorescence, 5 h; actives 0.32% (n = 350,000); activation, % at 20 µM; in the data active means activation above about 50%
Target sequence (P0AE70 whole entry, looked up): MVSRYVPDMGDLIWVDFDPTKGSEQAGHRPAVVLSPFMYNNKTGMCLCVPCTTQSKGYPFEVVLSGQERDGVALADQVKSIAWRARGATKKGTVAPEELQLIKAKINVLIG
RN4220 kill – kills Staphylococcus aureus RN4220. S. aureus RN4220 growth, OD600, 16 h. inhibition, % (no concentration beside the values). actives 0.33% (n = 330,000). AID 1259311; in the data active means inhibition above about 85%;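 further: plate controls were untreated cells for no effect and reference antibiotic for full effect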
CCHFV vOTU inh – CCHFV vOTU protease inhibition; Pep-AMC fluorescence; inhibition, % at 11.5 µM; actives 0.55% (n = 370,000); AID 651958; in the data active means inhibition above about 30%; further: 0% = vehicle wells with enzyme and 100% = no enzyme wells
Mtb betalactam – beta-lactam sensitization of Mtb H37Rv; M. tuberculosis H37Rv growth with meropenem, percent inhibition; inhibition, % at 25 µM; actives 0.27% (n = 330,000); AID 434955; call rule not given here;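 further: growth measured after seven days incubation then overnight dye step; 0% = bacteria only wells and 100% = bacteria with antibiotic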
Numbers without * were called inactive; ? = inconclusive; . = not tested or not shown; + = active, no number. Most compounds without a hit are left out; they make up all but 1.3% or so of the library.

SMILES	Sa ugtP lethal	SARS 3CLpro inh	MazEF act	RN4220 kill	CCHFV vOTU inh	Mtb betalactam
CC[n+]1c(/C=C/N(C)c2ccccc2)oc2ccc(Cl)cc21	.	0.8	-12.5	.	18.7	-5.6
C=C(C)C(O)CC/C(C)=C/Cc1c(O)ccc(C(=O)/C=C/c2ccc(O)cc2)c1O (configuration not stated)	90.7*	.	-29.2	98.6*	13.5	-5.7
O=C(NN=Cc1ccc([N+](=O)[O-])cc1)c1cc(C2CC2)[nH]n1	-1.2	.	.	2.7	.	.
O=C1NCC(c2ccccc2)N(CCc2cccc3ccccc23)C1=O (configuration not stated)	0.2	.	.	3.7	.	.
Cc1cccc2c1NC(=O)/C2=C\C(=O)c1cccs1	97.6*	-1.3	8.2	96.6*	-6.2	-1.4
O=C(Nc1ccc(Cl)cc1Cl)NC1CCN(S(=O)(=O)c2ccc(F)cc2)CC1	-13.2	2.4	100.7*	-1.0	6.6	-4.5
COCCCn1[nH]c2c3c(ccc2c1=O)C(=O)c1ccccc1C3=O	83.9*	0.9	8.1	86.4*	3.1	73.9
Cn1c(COc2cccc3ccccc23)nnc1SCC(=O)OC1CCCCC1	92.2*	4.6	2.5	96.8*	-1.6	99.4
CC(C)(C)C(=O)NC(=S)NNC(=O)c1ccncc1	-2.0	0.2	13.2	19.2	3.4	99.0
CCC(C)(C)c1ccc(OCCCC[n+]2ccc(C)cc2)c(C(C)(C)CC)c1	100.4*	0.3	11.2	100.5*	19.9	100.1
O=C1NC(=S)S/C1=C\c1ccc(SCc2ccccc2)o1	89.5*	0.7	6.4	92.8*	18.2	14.3
COc1cc(C=C[N+](=O)[O-])ccc1O	9.1	.	.	8.5	.	.
COc1ccc(CN2CC(=O)N3[C@H]4c5ccccc5OC[C@@H]4[C@H](c4ccccc4)[C@]3(C)C2=O)cc1	.	.	52.0*	.	12.1	49.4
CC(C(=O)N1CCc2ccccc21)N1CCN(c2cccc(C(F)(F)F)c2)CC1 (configuration not stated)	89.6*	-4.4	8.5	-4.1	-6.0	6.8
CCC(C)C(NC(=O)C1CCN(C(=O)C(NS(=O)(=O)c2ccc(C)cc2)C(C)C)CC1)C(=O)O (configuration not stated)	-2.0	.	.	2.1	.	.
O=c1[nH]c2ccc(N=Cc3c(O)ccc4cc(Br)ccc34)cc2[nH]1	4.8	3.8	256.0*	8.5	4.8	.
O=C([O-])c1cc(-c2ccccc2)cc(-c2ccccc2)[n+]1CCc1ccc(Cl)cc1	99.8*	.	17.7	87.6*	13.0	.
CCn1cc(C=NO)c(C)n1	4.6	.	.	0.8	.	.
O=C(/C=C\Nc1ccc2c(c1)OCO2)c1ccc(Cl)s1	5.3	1.1	85.8*	-5.2	-5.0	2.3
CC(=O)Nc1ccc(S(=O)(=O)N(CCc2ccccc2)CC(=O)NN=Cc2ccc(C(=O)O)cc2)cc1	3.3	.	.	0.5	.	.
COCCN(C(=O)c1ccccc1F)c1nc(-c2ccc(OC)cc2)cs1	39.2	-3.6	-1.9	-7.2	9.8	0.8
CN(C)CCCN(C(=O)c1ccc2c(c1)OCCO2)c1nc2cc3c(cc2s1)OCO3	8.5	-4.0	0.9	-3.7	9.2	17.2
COc1ccc(/C=C/c2ccc3c(Br)ccc(O)c3n2)cc1	46.8	1.0	-0.3	49.4	2.5	32.5
[N-]=[N+]=NCCC=CC1NS(=O)(=O)OCC1O (configuration not stated)	-0.5	.	.	4.2	.	.
O=c1[nH]c2ccccc2nc1/C=C/c1ccc(F)cc1	-7.1	-0.9	849.1*	10.8	-3.4	3.8
SMILES	Sa ugtP lethal	SARS 3CLpro inh	MazEF act	RN4220 kill	CCHFV vOTU inh	Mtb betalactam
CCCC(=NNC(=O)c1ccc(CSc2nncn2C)cc1)c1ccccc1	3.0	.	.	3.4	.	.
CC12CN3CCN(CC(C3)C1=NN=Cc1cccc([N+](=O)[O-])c1)C2	7.2	.	.	2.7	.	.
COc1ccc(CNC(=O)C(C#N)c2nc3ccccc3nc2N2CCCC2)cc1 (configuration not stated)	.	-2.4	+	.	-3.5	-10.9
COc1cccc(C2CN(c3ccc(F)cc3F)N=C2c2cccs2)c1OC (configuration not stated)	88.0*	-1.8	-24.0	-14.1	-47.4	8.6
Cc1ccc(NC(=O)CCC(=O)NN=Cc2ccc(O)cc2O)cc1	13.7	.	.	-1.4	.	.
CCCCCCCCN1C(=O)[C@@H](CC(=O)NCCCCc2ccccc2)C[C@@]2(C(=O)OC)C1=C[C@H](COCc1ccccc1)O[C@@H]2C	.	.	.	.	23.0	.
Cc1ccc(Nc2nc(Cl)c(C=O)s2)cc1Cl	7.1	5.7	52.7*	-4.0	-5.5	15.1
O=C(NC1CCCCC1)C1CC=CC2CCN(Cc3ccccc3)C(=O)C21 (configuration not stated)	5.6	.	.	5.7	.	.
CCCCn1c(O)c(C(CC)=Nc2ccc(OCC)cc2)c(=O)[nH]c1=O	21.4	2.2	54.9*	4.9	3.1	98.9
CCn1cc(C(=O)O)c(=O)c2cc(F)c(N3CCN(C(=O)Nc4ccccc4)CC3)cc21	96.4*	-2.6	-3.7	85.7	-14.2	93.7
CC(C)CCN1C(=O)c2ccc(C(=O)Nc3ccc(Br)cc3C(=O)O)cc2C1=O	100.2*	8.1	5.2	97.7*	4.5	-2.4
CCOC(=O)C1C(=O)C=C(/C=C/c2ccc(N(C)C)cc2)CC1c1ccccc1 (configuration not stated)	.	-4.0	106.0*	.	-5.0	5.1
COc1cc(/C=C2/C(=N)N3C(=NC2=O)SN=C3S(=O)(=O)C(C)C)ccc1OC(=O)c1ccco1	12.2	1.0	45.4	9.0	2.7	15.9
COc1ccc(C=NNC(=O)CC(=O)Nc2cccc(Cl)c2)cc1OC	13.3	.	.	7.0	.	.
CC(C)(C)c1ccc(C(=O)NC(=S)NNC(=O)c2cccs2)cc1	92.4*	-0.9	3.3	86.2*	5.4	97.9
COc1nc(SC)nc(Cl)c1Cc1ccc(OC(C)C)cc1	92.1*	-2.4	-6.9	-7.3	10.8	0.4
CCOC(=O)C1=C(Cc2ccc(OC)cc2)C(=O)c2ccccc2C1=O	18.3	5.6	216.9*	34.9	.	.
Clc1ccc(-c2ccc(C=NNc3cc(N4CCOCC4)nc(N4CCOCC4)n3)o2)cc1	23.1	.	.	28.7	.	.
Cc1ccc2nc(SCC(=O)Nc3ccc(C)c(Cl)c3)nc(=O)n2c1	3.9	.	73.7*	1.2	-9.3	-6.6
COCc1ccc(O)c2ncccc12	97.6*	-3.7	-2.8	98.5*	-3.7	100.3
O=C(NCc1nc2ccccc2[nH]1)C1=CC(c2ccc(Br)cc2)CC(OCCCCO)O1 (configuration not stated)	-8.7	.	.	-3.0	.	.
CC1CCC(C(C)C)C(OC(=O)C[n+]2cc(-c3ccc(Cl)cc3)n3c2CCCCC3)C1 (configuration not stated)	100.6*	3.5	13.2	100.4*	12.7	100.0
Cc1cc(O)c(C=Nc2ccc(N3CCOCC3)cc2)c(C)c1Cl	4.0	0.0	260.8*	5.8	-10.7	-3.0
C#CC[N+]1(CC#Cc2ccccc2)CCCCC1	12.8	-3.7	7.5	7.1	-0.8	-6.1
Cc1c(C(N)=O)c(-c2ccccc2)nn1-c1ccccc1	5.0	-1.4	6.8	4.0	-17.6	-2.5
